EBV gp42 block – EBV gp42 inhibition | actives 0.42% (n = 220,000) | AID 1085 | Fluorescence polarization binding assay, mP read-out | inhibition, % (tested at 21.74 µM) | Q1HVG2; in the data active = inhibition above about 50%
GLD-1 RNA inh – GLD-1-TGE RNA interaction inhibition (C. elegans); Q17339; purified GLD-1 + fluorescein TGE RNA, fluorescence polarization; inhibition, % at 5.96 µM; actives 0.44% (n = 320,000);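 active = percent inhibition above a per-plate cutoff, the plate mean of test compounds plus 3 SD, cut at about 30% in these data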;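 note: 0% = DMSO wells with GLD-1 and probe and 100% = wells lacking GLD-1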
MCL1-BIM inh – inhibitors of human MCL1 binding to BIM-BH3 peptide | GST-MCL1 / FITC-Bim-BH3 fluorescence polarization | AID 2057 | Q07820 | actives 0.68% (n = 320,000) | inhibition, % at 10.9 µM;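 active = inhibition above the mean inhibition of all tested compounds plus 3 SD, set per campaign, cut at about 40% in these data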;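 note: 0% = DMSO wells and 100% = unlabeled Bim-BH3 peptide control; higher means more loss of mP so more displacement of Bim peptide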
Target sequence (Q07820 whole entry, looked up): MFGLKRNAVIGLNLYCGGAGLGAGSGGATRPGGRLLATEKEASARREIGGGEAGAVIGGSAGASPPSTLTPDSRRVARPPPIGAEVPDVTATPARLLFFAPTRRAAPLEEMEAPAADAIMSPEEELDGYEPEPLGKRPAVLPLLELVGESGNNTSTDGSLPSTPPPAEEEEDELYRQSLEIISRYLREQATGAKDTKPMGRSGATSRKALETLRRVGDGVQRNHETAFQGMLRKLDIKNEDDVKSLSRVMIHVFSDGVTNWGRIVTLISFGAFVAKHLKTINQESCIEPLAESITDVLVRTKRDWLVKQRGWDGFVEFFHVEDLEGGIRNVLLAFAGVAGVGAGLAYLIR
eLon inh – inhibitors of E. coli Lon protease; P0A9M0; purified E. coli Lon protease, fluorescence polarization; inhibition, % at 7.94 µM; actives 0.42% (n = 360,000); AID 602123; in the data active = inhibition above about 13%, passing the limit was not always enough;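 note: 0% = enzyme with probe and DMSO and 100% = no enzyme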
MEX-5 binding – C. elegans MEX-5 TCR-2 RNA binding activity | Q9XUB2 | MEX-5/FITC-TCR2 RNA binding, fluorescence polarization; active compounds read low | activity score (negative = inhibition of binding), % at 10 µM | actives 0.38% (n = 300,000) | AID 1832;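 active = inhibition past about -25% in most replicates, and total fluorescence under double the plate's negative control median, limit read from the data; inconclusive = replicates evenly split on the limit, or fluorescence at least double controls; inactive = too little inhibition in most replicates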;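 note: 0% = DMSO and -100% = 5 µM competing unlabeled TCR2 RNA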
BCLXL inh – Bcl-xL (human) inhibition | actives 0.7% (n = 320,000) | AID 2129 | inhibition, % at 10.9 µM | Q07817 | GST-Bcl-xL / FITC-Bim BH3 peptide fluorescence polarization;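 active = inhibition above the mean of all tested compounds plus 3 SD, cutoff set per campaign, cut at about 30% in these data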;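 note: 0% = DMSO wells and 100% = unlabeled Bim-BH3 peptide competitor; inhibitors lower millipolarization by displacing the labeled peptide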
* = called active by the depositor. Shown are actives, neighbours in structure and some others; about 1.5% of the full set was active somewhere.

For O=C(COc1cccc(F)c1)Nc1nc(-c2ccccn2)cs1 the results were eLon inh 7.
`OCCCNC(=S)Nc1ccc2nc(-c3ccccn3)c(-c3ccccn3)nc2c1` gave EBV gp42 block 7, GLD-1 RNA inh 30, MCL1-BIM inh 43*, eLon inh 17, MEX-5 binding -7 and BCLXL inh 46*.
Screening NC(=O)c1c(NC(=O)Cn2nc(C(=O)O)c3ccccc3c2=O)sc2c1CCC2 returned EBV gp42 block -5, GLD-1 RNA inh 0, MCL1-BIM inh -16, eLon inh 1, MEX-5 binding 0 and BCLXL inh -1.
O=c1c2ccccc2sc2ccc(NCCCN3CCOCC3)cc12 was read as GLD-1 RNA inh 36*, MCL1-BIM inh 19, eLon inh -46, MEX-5 binding -2 and BCLXL inh 15.
CCN(CC)CCC(=O)Nc1cccc2c1C(=O)c1ccccc1C2=O was read as EBV gp42 block -5, GLD-1 RNA inh 13, MCL1-BIM inh 29, eLon inh 4, MEX-5 binding -1 and BCLXL inh 36*.
CCCOc1ccccc1-c1nc2c([nH]1)c(=O)[nH]c(=O)n2C was read as EBV gp42 block 22, GLD-1 RNA inh 15, MCL1-BIM inh 32, eLon inh 3, MEX-5 binding -9 and BCLXL inh 35*.
For CC1(OC(=O)c2cccs2)C(=O)C=C2C=C(c3ccsc3)OC=C2C1=O (centres undefined) the results were GLD-1 RNA inh 17, MCL1-BIM inh 27, MEX-5 binding -27* and BCLXL inh 13.
Screening C#CCOCCOCCOCCNc1nc(N2CCN(C(=O)[C@H]([C@@H](C)CC)n3cc([C@@H](N)CO)nn3)CC2)nc(N2CCN(C(=O)[C@H]([C@@H](C)CC)n3cc([C@@H](N)CC(C)C)nn3)CC2)n1 returned EBV gp42 block 29, GLD-1 RNA inh 21, MCL1-BIM inh 43*, eLon inh 0, MEX-5 binding -38* and BCLXL inh 43*.
Cc1nc(CN(C)C(=O)CC2C(=O)NCCN2Cc2ccc(-c3ccccc3)cc2)cs1 (centres undefined) was read as GLD-1 RNA inh 8, MCL1-BIM inh 6, eLon inh 9, MEX-5 binding 2 and BCLXL inh 11.
Screening NS(=O)(=O)c1ccc(NC(=O)c2ccc(-c3ccccc3)cc2)cc1 returned EBV gp42 block 62* and eLon inh -6.
`O=C(NCC1CC1)c1cccc2c1C(=O)c1ccc(N3CCCC3)cc1S2(=O)=O` gave GLD-1 RNA inh 44* and eLon inh -18.
For O=c1oc2ccc(Cl)cc2nc1/C=C(\O)c1cccs1 the results were EBV gp42 block -107, GLD-1 RNA inh 1, MCL1-BIM inh 4, eLon inh -9, MEX-5 binding -67* and BCLXL inh 3.
`Cc1ccc(Sc2cc(C(=O)NCCN(C)C)c3ccccc3n2)cc1` gave GLD-1 RNA inh 3, MCL1-BIM inh -2, eLon inh -10, MEX-5 binding -2 and BCLXL inh 0.
O=C(c1ccc(F)c(F)c1)N1CCCc2ccccc21 was read as GLD-1 RNA inh 6, MCL1-BIM inh 1, eLon inh 3, MEX-5 binding 2 and BCLXL inh 4.
N#C/C(=N/Nc1ccc(OC(F)(F)F)cc1)C(N)=S was read as EBV gp42 block -12, GLD-1 RNA inh 11, MCL1-BIM inh -1, eLon inh -4, MEX-5 binding -2 and BCLXL inh 11.
O=Cc1cn(CC(=O)N2CCCCC2)c2ccccc12 was read as EBV gp42 block -6, GLD-1 RNA inh 6, MCL1-BIM inh -3, eLon inh -3, MEX-5 binding 3 and BCLXL inh 1.
Screening CCN(CC)CCCNc1nc(SC)nc2sc3c(c12)CCN(C)C3 returned GLD-1 RNA inh -28, MCL1-BIM inh 7, MEX-5 binding 0 and BCLXL inh 71*.
For CN1CCN(C(=S)c2ccc(Br)cc2)CC1 the results were EBV gp42 block -8, GLD-1 RNA inh 5, MCL1-BIM inh 0, eLon inh 4, MEX-5 binding -1 and BCLXL inh 5.
For OCCNc1nc(Nc2ccc(Br)cc2)nc2ccccc12 the results were EBV gp42 block 56*, GLD-1 RNA inh 2, MCL1-BIM inh -4, MEX-5 binding -1 and BCLXL inh 4.

Screens as filed in PubChem.
